# Reference: PubChem BioAssay (NCATS)
# Records with an inconclusive call do not appear. Activity calls are given as the source filed them. Unless noted, calls come from the whole dose curve; as a rule, active = well fitted curve in the direction sought with a large enough effect; inconclusive = small, poorly fitted or top-dose-only effect, or another doubt; inactive = no such curve, though single readings can be large; an effect the other way counts as inactive or inconclusive.
# Key:
# [1] = molecular target: Lysosomal acid glucosylceramidase (Homo sapiens) (UniProt P04062); experiment: Glucocerebrosidase-p2 (AID 348; in the data active = potency below about 10 µM; note: potency is the fitted concentration of half-maximal effect); details: purified GBA, blue fluorogenic substrate, 40 min
# In short: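 Normal human glucocerebrosidase (0.2 nM) with blue fluorogenic substrate (80 uM final) in citrate/phosphate pH 5.9 with 10mM sodium taurocholate, 0.01% tween-20; 40 min RT, NaOH/glycine stop; fluorescence Ex 365/Em 440; AC50 from a titration from 0.6 nM upwards.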
# [2] = AP1 Signaling Pathway (AID 357; active = well fitted curve in either direction with a large enough effect, not every such curve was filed as active;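 note: ME-180 reporter cells stimulated with EGF at its EC50 level; % is set by controls: 0 for no effect and ±100 for the full control effect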); details: ME-180 AP-1-bla reporter, EGF-induced, beta-lactamase ratio, 5 h; at 7.69 µM (top of the series) unless noted
# In short: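 Modulation of EGF-driven AP-1 transcription was assessed with a beta-lactamase reporter in ME-180 cells. Compound and EC50 EGF were co-incubated 5 hours at 37 °C before 2.5-hour CCF4 loading at room temperature and dual-emission reading.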
# [3] = molecular target: Cytochrome P450 1A2 (Homo sapiens) (UniProt P05177); experiment: p450-cyp1a2 (AID 410; calls by dose curve; note: potency is the fitted concentration of half-maximal effect;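 for activity change, negative = inhibition: -100% = full effect of reference inhibitor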); details: recombinant CYP1A2, luciferin-ME demethylation, luminescence; series mostly up to 57 µM
# In short: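 Read-out is luminescence from luciferin produced by CYP1A2 demethylation of Luciferin-ME (100uM, at Km). Detection reagent stopped the 60 min NADPH-dependent reaction; signals were normalized to 57 uM furafylline.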
# [4] = NFAT Signaling Pathway (AID 444; active = well fitted curve in either direction with a large enough effect, not every such curve was filed as active;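 note: carbachol stimulus at about its EC50 of 1 µM final; % is set by controls: 0 for no effect and ±100 for the full control effect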); details: Jurkat NFAT-bla M1, carbachol, beta-lactamase ratio, 5 h; at 7.69 µM (top of the series) unless noted
# In short: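 Read-out: CCF4 FRET ratio (460 nm/530 nm) after 1 h RT dye loading, used for %activity and AC50 from titration series. Cells: Jurkat NFAT-β-lactamase/M1 line, treated with compound plus 1 uM carbachol for 5 h, 37 °C.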
# [5] = Stat Signaling Pathway (AID 446; active = well fitted curve in either direction with a large enough effect, not every such curve was filed as active;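 note: ME-180 cervical cancer cells given 40 pM IL-6 alongside compound; SIE-controlled beta-lactamase reporter measured as 460/530 nm FRET emission ratio; % is set by controls: 0 for no effect and ±100 for the full control effect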); details: ME-180 (cervical carcinoma) SIE beta-lactamase reporter, IL-6 stimulated, 5 h; at 7.69 µM (top of the series) unless noted
# In short: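 Overnight-plated ME-180 cells bearing a STAT Inducible Element beta-lactamase reporter; 5 h co-exposure to compound and 40 pM IL-6; values normalized to 300 pM IL-6 and 125 nM JAK inhibitor controls.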
# [6] = molecular target: Glucocorticoid receptor (Homo sapiens) (UniProt P04150); experiment: GR-GFP Redistribution (AID 450;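 active = compounds whose dose series gives a full or clear partial fitted curve of increased nuclear translocation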; note: potency is the fitted concentration of half-maximal effect); details: U2OS GR-GFP nuclear translocation, laser cytometry, 2 h
# [7] = molecular target: Glucocorticoid receptor (Homo sapiens) (UniProt P04150); experiment: GR-EFC Redistribution (AID 451; calls by dose curve; note: potency is the fitted concentration of half-maximal effect); details: CHO-K1 GR-EFC translocation, beta-gal luminescence, 2 h
# In short: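 Translocation of GR-ED fusion to nuclear EA restores b-gal, read by luminescence after 1 h room-temperature detection. Engineered CHO-K1 biosensor cells, 1,000/well, exposed 2 h at 37 C to titrations up to 46 uM final.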
# [8] = molecular target: Mitogen-activated protein kinase 10 (Mus musculus) (UniProt Q61831); experiment: JNK3 AlphaScreen Assay (AID 530; active = well fitted curve in either direction with a large enough effect, not every such curve was filed as active;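 note: kinase came from lysate of stimulated human HepG2 cells; signal reports phosphorylation of biotinylated GST-cJun 1-79 at Ser73 with 10 µM ATP; % is set by controls: 0 for no effect and ±100 for the full control effect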); details: JNK3 lysate, c-Jun phosphorylation; series mostly up to 57.1 µM
# In short: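 Kinase buffer: 20 mM Tris-HCl pH 7.6, 10 mM MgCl2, 1 mM DTT, 0.1 mM Na3VO4, 0.01% Tween-20; ATP 10 uM. Substrate biotin-GST-cJun(1-79), enzyme from activated HepG2 lysates. Detection by Ser73 phospho-antibody AlphaScreen.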
# [9] = molecular target: 3',5'-cyclic-AMP phosphodiesterase 4B (Homo sapiens) (UniProt Q07343); experiment: qHTS Assay for Inhibitors of PDE-IV (AID 607; active = well fitted activation curve with a large enough effect in the main read-out, with a control signal flat, not every such curve was filed as active; note: % of control where 0% means no effect); details: HEK293 ACTOne CNG channel cells, membrane potential fluorescence; series mostly up to 22.9 µM
# In short: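 Live HEK293 cells with a modified cyclic nucleotide-gated (CNG) channel report intracellular cAMP via membrane-potential dye fluorescence (ex 535/em 590 nm). Endogenous PDE-IV was targeted. Compounds were tested at up to 22.9 uM final; RO 20-1724 100 uM served as control.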
# [10] = molecular target: Cytochrome P450 3A4 (Homo sapiens) (UniProt P08684); experiment: qHTS Assay for Inhibitors and Substrates of Cytochrome P450 3A4 (AID 884); details: recombinant CYP3A4, Luciferin-PPXE luminescence; series mostly up to 57.1 µM; note: potency is the fitted concentration of half-maximal effect; nearly all actives have a fitted effect of over 50% in size
# In short: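 Luminescent readout of luciferin produced by CYP3A4 (20 nM) dealkylation of Luciferin-PPXE, 25 uM (its KM). NADPH-driven reaction ran 60 min at RT after 10 min compound preincubation; data scaled to 57 uM ketoconazole as 100% inhibition.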
# [11] = molecular target: Cytochrome P450 3A4 (Homo sapiens) (UniProt P08684); experiment: qHTS Assay for Activators of Cytochrome P450 3A4 (AID 885); details: recombinant CYP3A4, Luciferin-PPXE luminescence, 60 min; series mostly up to 57.1 µM; note: nearly all actives have a fitted effect of over 65% in size
# In short: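 Using 20nM recombinant human CYP3A4 in potassium phosphate (200mM), substrate Luciferin-PPXE at 25uM, luminescent luciferin detection followed a 60-min RT NADPH reaction; data scaled to 57 uM ketoconazole.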
# [12] = qHTS Assay for Lipid Storage Modulators (AID 1519; calls by dose curve); details: Drosophila S3 cells, BODIPY lipid droplet/cell ratio, laser cytometry, cells loaded with oleic acid; for activity change, negative = inhibition: at 57.5 µM (top of the series)
# In short: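 Cells seeded at 5,000 per well were treated with compounds over a concentration series and loaded with oleic acid (400 uM, as added). Lipid droplet fluorescence (488 nm excitation, 500-530 nm channel) was read by laser-scanning cytometry and normalized to 20 uM Triacsin C.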
# [13] = molecular target: Dual specificity protein kinase CLK4 (Homo sapiens) (UniProt Q9HAZ1); experiment: qHTS Assay for Inhibitors of CDC-like Kinase 4 (ADP-Glo Assay) (AID 1771); details: recombinant CLK4, ADP-Glo luminescence; series mostly up to 80 µM; note: nearly all actives have a fitted effect of over 70% in size; note: potency is the fitted concentration of half-maximal effect
# In short: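 In this ADP-Glo format, 1 uM ATP and 100 uM RS peptide served as substrates for 25 nM Clk4 in Mg2+/EGTA/DTT/Triton buffer; reactions ran 1 hr at room temperature before luminescent ADP quantification.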
# [14] = molecular target: Dual specificity protein kinase CLK4 (Homo sapiens) (UniProt Q9HAZ1); experiment: qHTS Assay for Inhibitors of CDC-like Kinase 4 (ADP-FP Assay) (AID 1795); details: Transcreener ADP fluorescence polarization; series mostly up to 50 µM;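 note: recombinant human CLK4 phosphorylating RS repeat peptide at 1 µM ATP; % is set by controls: 0 for no effect and ±100 for the full control effect; nearly all actives have a fitted effect of over 60% in size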
# In short: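 Recombinant Clk4 (6.25 nM) phosphorylated 100 uM RS repeat peptide with 1 uM ATP in 25 mM Tris pH 7.5, 10 mM MgCl2, 0.5 mM EGTA, 2.5 mM DTT, 0.01% Triton X-100 for 1 h. ADP was detected by Transcreener ADP2 competitive fluorescence polarization after 30 min at room temperature.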
# [15] = Primary qHTS for small molecule stabilizers of the endoplasmic reticulum resident proteome: Secreted ER Calcium Modulated Protein (SERCaMP) assay (AID 1508630); details: SH-SY5Y GLuc-SERCaMP (Gaussia luciferase released on ER calcium loss) secretion, thapsigargin, luminescence; series mostly up to 38.4 µM; note: % is set by controls: 0 for no effect and ±100 for the full control effect
# In short: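 The SH-SY5Y reporter protocol was run at 3 concentrations up to 38.3 uM (primary) or 11 concentrations (follow-up): 16 h compound, 100 nM thapsigargin for 4 h, then extracellular luciferase luminescence.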
# [16] = molecular target: Ubiquitin carboxyl-terminal hydrolase 1 (Homo sapiens) (UniProt O94782); experiment: Inhibitors of USP1/UAF1: Pilot qHTS (AID 504865); details: purified USP1/UAF1, Ub-rhodamine cleavage fluorescence; series mostly up to 54.9 µM;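 note: rhodamine fluorescence freed from ubiquitin-rhodamine substrate followed over time; top concentration of the series differs between compounds; % is set by controls: 0 for no effect and ±100 for the full control effect; nearly all actives have a fitted effect of over 35% in size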
# In short: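 USP1/UAF1 complex at 1 nM preincubated 15 min at room temperature with compound, then Ub-Rho substrate added at 150 nM final. Fluorescence (480/540 nm) read kinetically in 50 mM HEPES pH 7.8, 0.5 mM EDTA, 1 mM TCEP, 0.1 mg/ml BSA, 0.01% Tween-20.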
# [17] = molecular target: Cytochrome P450 2D6 (Homo sapiens) (UniProt P10635); experiment: qHTS Assay for Inhibitors and Substrates of Cytochrome P450 2D6 (AID 891); details: recombinant CYP2D6, luciferin-ME EGE luminescence; series mostly up to 57.1 µM; note: potency is the fitted concentration of half-maximal effect; nearly all actives have a fitted effect of over 60% in size
# In short: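 Luminescent read-out of luciferin formed by 5 nM human CYP2D6 demethylating 30 uM Luciferin-ME EGE (Km level) over 60 min at room temperature after NADPH regeneration addition. Data normalized to full inhibition by 1.43 uM quinidine.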
# [18] = measured here: cell count channel max response
# [19] = measured here: lipid channel max response
# Cytochrome P450 1A2 (Homo sapiens), sequence (P05177 whole entry, looked up): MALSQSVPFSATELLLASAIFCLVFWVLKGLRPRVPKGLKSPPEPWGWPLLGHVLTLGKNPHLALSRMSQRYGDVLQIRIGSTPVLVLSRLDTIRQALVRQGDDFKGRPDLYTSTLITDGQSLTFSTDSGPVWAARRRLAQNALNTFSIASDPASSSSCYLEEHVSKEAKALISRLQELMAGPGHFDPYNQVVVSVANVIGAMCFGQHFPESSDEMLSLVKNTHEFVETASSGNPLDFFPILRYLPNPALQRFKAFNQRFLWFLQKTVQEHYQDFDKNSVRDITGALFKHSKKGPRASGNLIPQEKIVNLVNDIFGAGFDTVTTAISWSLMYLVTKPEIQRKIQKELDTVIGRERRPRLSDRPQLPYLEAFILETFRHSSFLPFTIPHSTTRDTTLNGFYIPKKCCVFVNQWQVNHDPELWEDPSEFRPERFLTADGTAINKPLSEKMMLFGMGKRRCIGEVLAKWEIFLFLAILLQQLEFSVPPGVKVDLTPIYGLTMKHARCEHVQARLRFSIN
# Glucocorticoid receptor (Homo sapiens), sequence (P04150 whole entry, looked up, the tested form may be a part): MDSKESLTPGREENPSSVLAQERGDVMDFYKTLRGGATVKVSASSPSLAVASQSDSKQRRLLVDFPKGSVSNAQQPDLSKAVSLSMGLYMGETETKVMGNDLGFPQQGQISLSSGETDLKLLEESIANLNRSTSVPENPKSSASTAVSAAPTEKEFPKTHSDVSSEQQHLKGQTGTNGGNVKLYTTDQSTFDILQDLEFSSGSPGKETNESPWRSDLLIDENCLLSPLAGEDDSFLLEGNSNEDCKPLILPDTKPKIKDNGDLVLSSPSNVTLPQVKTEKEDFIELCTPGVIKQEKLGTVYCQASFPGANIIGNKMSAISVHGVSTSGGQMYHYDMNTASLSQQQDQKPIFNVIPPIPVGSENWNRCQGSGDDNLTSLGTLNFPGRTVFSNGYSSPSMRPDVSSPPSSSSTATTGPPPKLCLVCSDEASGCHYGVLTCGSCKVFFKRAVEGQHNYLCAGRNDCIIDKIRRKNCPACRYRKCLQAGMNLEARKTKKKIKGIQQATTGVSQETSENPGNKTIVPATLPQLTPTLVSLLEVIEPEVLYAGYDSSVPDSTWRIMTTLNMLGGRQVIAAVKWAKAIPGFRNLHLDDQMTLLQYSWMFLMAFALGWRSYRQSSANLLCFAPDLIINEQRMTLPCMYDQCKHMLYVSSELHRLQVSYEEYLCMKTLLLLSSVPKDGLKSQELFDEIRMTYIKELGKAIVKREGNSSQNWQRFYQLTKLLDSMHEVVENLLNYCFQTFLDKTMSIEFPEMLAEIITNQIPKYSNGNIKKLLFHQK
# Ubiquitin carboxyl-terminal hydrolase 1 (Homo sapiens), sequence (O94782 whole entry, looked up): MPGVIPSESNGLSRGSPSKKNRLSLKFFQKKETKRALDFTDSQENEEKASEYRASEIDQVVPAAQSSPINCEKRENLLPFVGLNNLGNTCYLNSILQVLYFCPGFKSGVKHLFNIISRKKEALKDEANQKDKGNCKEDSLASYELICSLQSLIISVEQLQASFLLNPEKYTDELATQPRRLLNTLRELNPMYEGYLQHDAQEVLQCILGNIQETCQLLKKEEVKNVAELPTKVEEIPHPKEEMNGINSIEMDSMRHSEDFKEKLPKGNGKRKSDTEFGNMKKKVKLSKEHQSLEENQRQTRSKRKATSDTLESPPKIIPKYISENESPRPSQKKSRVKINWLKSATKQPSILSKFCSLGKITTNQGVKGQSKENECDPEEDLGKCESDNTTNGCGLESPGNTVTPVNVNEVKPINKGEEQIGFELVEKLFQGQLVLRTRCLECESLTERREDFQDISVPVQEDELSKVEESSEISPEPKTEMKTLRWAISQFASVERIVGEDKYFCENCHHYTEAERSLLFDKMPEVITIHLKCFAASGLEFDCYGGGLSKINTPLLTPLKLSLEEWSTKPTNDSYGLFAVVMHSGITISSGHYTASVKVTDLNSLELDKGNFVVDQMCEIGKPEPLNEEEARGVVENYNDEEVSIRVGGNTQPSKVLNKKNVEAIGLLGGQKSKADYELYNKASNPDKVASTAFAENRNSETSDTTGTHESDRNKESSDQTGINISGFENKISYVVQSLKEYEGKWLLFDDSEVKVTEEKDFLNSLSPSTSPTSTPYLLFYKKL
# Lysosomal acid glucosylceramidase (Homo sapiens), sequence (P04062 whole entry, looked up): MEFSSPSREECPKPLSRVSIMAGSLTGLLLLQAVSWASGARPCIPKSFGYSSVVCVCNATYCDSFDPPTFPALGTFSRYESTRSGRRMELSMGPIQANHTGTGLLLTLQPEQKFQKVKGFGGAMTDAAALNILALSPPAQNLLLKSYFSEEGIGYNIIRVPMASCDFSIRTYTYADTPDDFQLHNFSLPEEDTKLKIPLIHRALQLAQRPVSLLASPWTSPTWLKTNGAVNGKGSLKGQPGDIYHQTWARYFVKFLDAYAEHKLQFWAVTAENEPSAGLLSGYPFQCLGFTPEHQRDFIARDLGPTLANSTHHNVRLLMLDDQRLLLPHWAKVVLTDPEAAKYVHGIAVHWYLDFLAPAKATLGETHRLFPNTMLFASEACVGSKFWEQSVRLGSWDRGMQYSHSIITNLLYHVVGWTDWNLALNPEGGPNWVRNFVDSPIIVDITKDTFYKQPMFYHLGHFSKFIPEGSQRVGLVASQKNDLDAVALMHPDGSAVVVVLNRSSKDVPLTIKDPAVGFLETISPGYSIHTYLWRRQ
# Dual specificity protein kinase CLK4 (Homo sapiens), sequence (Q9HAZ1 whole entry, looked up): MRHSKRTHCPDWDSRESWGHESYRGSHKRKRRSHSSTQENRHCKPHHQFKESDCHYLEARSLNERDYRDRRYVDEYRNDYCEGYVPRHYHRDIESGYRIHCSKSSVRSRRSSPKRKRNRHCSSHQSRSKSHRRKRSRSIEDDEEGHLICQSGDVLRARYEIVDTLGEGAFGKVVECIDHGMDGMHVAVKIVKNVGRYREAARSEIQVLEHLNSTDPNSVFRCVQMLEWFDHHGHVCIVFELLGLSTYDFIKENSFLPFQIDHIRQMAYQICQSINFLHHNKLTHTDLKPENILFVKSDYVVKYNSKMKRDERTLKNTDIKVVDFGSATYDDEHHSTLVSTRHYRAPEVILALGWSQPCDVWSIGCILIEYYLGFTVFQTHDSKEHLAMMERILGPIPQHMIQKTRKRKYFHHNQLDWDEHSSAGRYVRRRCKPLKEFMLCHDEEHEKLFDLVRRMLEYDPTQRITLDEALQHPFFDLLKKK
# 3',5'-cyclic-AMP phosphodiesterase 4B (Homo sapiens), sequence (Q07343 whole entry, looked up): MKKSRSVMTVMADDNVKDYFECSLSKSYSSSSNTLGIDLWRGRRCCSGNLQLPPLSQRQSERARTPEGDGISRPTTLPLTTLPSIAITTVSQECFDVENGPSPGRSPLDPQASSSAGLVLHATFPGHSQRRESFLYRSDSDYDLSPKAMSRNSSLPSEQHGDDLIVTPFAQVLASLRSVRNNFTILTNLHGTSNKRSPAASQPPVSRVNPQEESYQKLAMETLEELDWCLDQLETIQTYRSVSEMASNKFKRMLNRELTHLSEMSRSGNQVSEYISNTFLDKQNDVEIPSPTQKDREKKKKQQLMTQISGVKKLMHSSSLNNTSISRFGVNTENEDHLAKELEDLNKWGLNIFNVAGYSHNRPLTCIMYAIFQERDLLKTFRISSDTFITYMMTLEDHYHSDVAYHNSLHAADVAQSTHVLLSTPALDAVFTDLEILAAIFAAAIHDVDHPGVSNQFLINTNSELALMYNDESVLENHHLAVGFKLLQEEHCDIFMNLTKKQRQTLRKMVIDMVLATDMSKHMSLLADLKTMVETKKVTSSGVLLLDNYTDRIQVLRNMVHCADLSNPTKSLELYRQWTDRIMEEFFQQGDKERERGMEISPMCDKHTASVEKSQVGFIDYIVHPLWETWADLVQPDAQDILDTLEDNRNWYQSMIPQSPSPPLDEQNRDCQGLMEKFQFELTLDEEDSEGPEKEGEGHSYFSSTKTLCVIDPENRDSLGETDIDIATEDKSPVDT
# Cytochrome P450 3A4 (Homo sapiens), sequence (P08684 whole entry, looked up): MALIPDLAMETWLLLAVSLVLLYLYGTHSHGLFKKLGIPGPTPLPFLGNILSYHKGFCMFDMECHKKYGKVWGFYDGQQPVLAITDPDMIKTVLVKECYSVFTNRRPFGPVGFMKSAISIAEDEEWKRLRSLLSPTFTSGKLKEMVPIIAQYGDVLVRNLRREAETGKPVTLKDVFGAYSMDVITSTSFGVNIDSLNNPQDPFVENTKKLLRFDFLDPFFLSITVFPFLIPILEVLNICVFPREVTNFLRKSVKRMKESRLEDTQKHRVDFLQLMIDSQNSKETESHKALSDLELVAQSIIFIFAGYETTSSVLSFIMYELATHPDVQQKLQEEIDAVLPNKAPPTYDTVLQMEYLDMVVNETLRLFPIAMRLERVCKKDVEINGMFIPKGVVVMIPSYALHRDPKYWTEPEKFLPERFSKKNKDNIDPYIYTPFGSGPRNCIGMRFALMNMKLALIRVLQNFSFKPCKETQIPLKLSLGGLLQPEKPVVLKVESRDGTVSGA
# Cytochrome P450 2D6 (Homo sapiens), sequence (P10635 whole entry, looked up): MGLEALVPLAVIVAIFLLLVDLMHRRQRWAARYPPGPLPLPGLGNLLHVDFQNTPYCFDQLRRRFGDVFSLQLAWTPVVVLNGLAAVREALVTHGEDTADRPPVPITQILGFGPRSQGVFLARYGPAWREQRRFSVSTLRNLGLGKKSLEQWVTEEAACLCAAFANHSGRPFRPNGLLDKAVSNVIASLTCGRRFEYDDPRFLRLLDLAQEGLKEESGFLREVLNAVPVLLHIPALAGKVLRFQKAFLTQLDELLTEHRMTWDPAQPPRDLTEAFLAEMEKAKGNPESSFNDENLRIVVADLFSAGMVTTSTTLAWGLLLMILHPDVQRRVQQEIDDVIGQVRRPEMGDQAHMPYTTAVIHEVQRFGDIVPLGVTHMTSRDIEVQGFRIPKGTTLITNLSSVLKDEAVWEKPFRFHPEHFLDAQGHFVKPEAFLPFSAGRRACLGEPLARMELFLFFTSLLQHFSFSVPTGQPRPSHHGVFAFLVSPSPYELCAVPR
SMILES,Potency [1],"activity change, negative = inhibition [2]",Potency [3],"activity change, negative = inhibition [4]","activity, negative = inhibition [5]",Potency [6],Potency [7],outcome [8],Potency [9],Potency [10],Potency [11],"activity change, negative = inhibition [12]","max response [12, 18] [%]","max response [12, 19] [%]",Potency [13],Potency [14],Potency [15],Potency [16],Potency [17]
COc1ccc(Oc2ncc3nc(C)c(=O)n(-c4ccccc4)c3n2)cc1,> 11.4 µM (inactive),-15.8% (inactive),7.94 µM (active),-10.3% (inactive),-5.69% (inactive),> 9.22 µM (inactive),> 46 µM (inactive),inactive,inactive,5.01 µM (active),inactive,6.06% (inactive),10.7,17.1,inactive,inactive,inactive,,
CN(Cc1ccco1)c1ncncc1-c1cccc(C#N)c1,,21.3% (inactive),12.6 µM (active),,7.25% (inactive),> 46 µM (inactive),> 46 µM (inactive),inactive,inactive,7.94 µM (active),inactive,5.47% (inactive),14.4,17.8,inactive,,inactive,inactive,
Cn1c(=O)cnc2cnc(OCc3ccccc3)nc21,> 11.4 µM (inactive),-10.8% (inactive),,0.699% (inactive),-10.5% (inactive),> 9.22 µM (inactive),> 46 µM (inactive),inactive,inactive,,,9.09% (inactive),18.8,26,20 µM (active),,inactive,inactive,
CN(C)C(=O)c1ccc(-c2cncnc2N2CCNCC2)cc1,> 11.4 µM (inactive),-5.59% (inactive),inactive,10.6% (inactive),9.81% (inactive),> 46 µM (inactive),> 46 µM (inactive),inactive,inactive,,,5.34% (inactive),16.8,20.2,inactive,inactive,inactive,inactive,7.94 µM (active)
CN(C)Cc1ccccc1-c1nc(NC2CCNCC2)c2ccccc2n1,> 11.4 µM (inactive),24.8% (inactive),,-15% (inactive),,> 46 µM (inactive),> 46 µM (inactive),inactive,inactive,,,2.42% (inactive),8.01,7.24,inactive,inactive,inactive,inactive,
O=c1c(-c2ccc(F)cc2)nc2cnc(Oc3ccccc3)nc2n1C1CC1,,2.54% (inactive),,5.2% (inactive),-10.8% (inactive),> 9.22 µM (inactive),> 46 µM (inactive),inactive,inactive,,,0.468% (inactive),0.149,-1.57,inactive,inactive,inactive,inactive,
